Screens as filed in PubChem BioAssay.
Compounds with a hit are over-represented: about 3.3% of the library has one in this group of screens.
VACV Venus inh = vaccinia inhibition (Venus reporter); AID 720580; Vaccinia virus Venus reporter expression, fluorescence; Potency, µM (titrated, usually from 36.5 µM), hits mostly inhibitors; 330,000 tested, 0.46% active; calls by dose curve; tested in A549 cells; also: nearly all actives have a fitted effect of over 30% in size
HCV inh = HCV inhibition | Huh7.5.1 HCVcc-Cre infection, luciferase reporter, 44 h | Potency, µM (titrated, usually from 41.8 µM), hits mostly inhibitors | 340,000 tested, 3.4% active; active = well fitted inhibition curve with a large enough effect; inconclusive = small, poorly fitted or top-dose-only effect, or another doubt; inactive = no such curve, though single readings can be large or run the other way
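A cell-based infection assay in which seeded cells (1,000 per well) receive test compound after 4 h, are inoculated with HCVcc-Cre at approximately 0.5 moi, and are incubated 44 h before luminescence detection.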
VACV mCherry inh = inhibitors of vaccinia virus infection (mCherry reporter signal) | Vaccinia virus mCherry reporter infection, fluorescence | Potency, µM (doses to about 36.5 µM), usual class: inhibitors | 310,000 tested, 0.63% active; calls by dose curve; tested in A549 cells; also: nearly all actives have a fitted effect of over 35% in size
A number is an active result; . = inactive; ? = inconclusive; / = not tested or not shown; [ ] = dose if it differs, or a comment.

SMILES	VACV Venus inh	HCV inh	VACV mCherry inh
CCOC(=O)c1nc(Nc2ccc(C)cc2)c2ccccc2n1	.	?	.
O=C(/C=C/c1ccccc1Cl)c1cccnc1	.	?	/
Cc1nc(N2CCN(Cc3ccccc3)CC2)nc2c1C(=O)CC(C)C2 (stereo not given)	/	.	/
O=C(COC(=O)c1ccc(Cl)nc1)Nc1ccc(N2CCCCC2)cc1	.	.	.
C=CCn1c(C)cc(C(=O)COC(=O)c2ccc(N)c([N+](=O)[O-])c2)c1C	?	?	.
Cc1cc(Cl)c(S(=O)(=O)N2CCSCC2)cc1OCC(=O)NC1CCCCC1	/	6.3µM	/
CC(CCC(C)C(C)(C)C)[C@@H]1CC[C@H]2C3C[C@H](OS(O)(=S)=S)[C@H]4C[C@H](OS(O)(=S)=S)[C@@H](OS(O)(=S)=S)C[C@]4(C)[C@H]3CC[C@]12C (stereo partly drawn) (tested in a mixture with another compound)	?	2.5µM	.
CCC(CCC(C)C1CCC2C3CCC4CC(O)CC[C@@]4(C)C3CC[C@@]12C)C(C)C (stereo not given in full)	.	/	.
COc1cc(NC(=O)COc2ccc(C)c(C)c2)ccc1NC(=O)c1ccco1	.	?	.
COC(=O)C(C)Sc1nc(NCc2ccccc2)nc(N(C)C)n1 (stereo not given)	.	3.2µM	.
CCSc1nc(C2CC2)cc(-c2cccs2)c1C#N	.	7.94µM	.
Cc1cccc(Cl)c1NC(=O)N1CCCN(c2nc3ccc(Cl)cc3s2)CC1	/	7.1µM	/
OCCNCc1cc(Br)ccc1OCc1ccc(Cl)cc1	.	?	.
O=C1COc2ccc(-c3csc(-c4ccc(F)cc4)n3)cc2N1	.	/	.
COc1cccc(/C=N/NC(=S)Nc2cccc(S(=O)(=O)N(C)C)c2)c1	/	.	/
CC(=O)c1cccc(OCC(=O)N(Cc2ccco2)c2c(N)n(Cc3ccccc3)c(=O)[nH]c2=O)c1	/	.	/
CCCCCCSc1ccc([C@H]2N[C@@](C)(C(=O)OC)[C@H]3C(=O)N(C)C(=O)[C@@H]23)cc1	.	?	.
CCOC(=O)c1[nH]c(C)c(C(=O)OCC(=O)NCc2ccc(Cl)cc2)c1C	/	.	/
COC(=O)c1ccc(NC(=O)Nc2cccc(F)c2)cc1	.	10µM	.
COc1cc(-c2cnc3ccccc3c2)cc2c1OCCN(C(=O)CCn1nc(C)cc1C)C2	.	/	.
Cc1cccc(CN(CC(=O)N/N=C/c2ccco2)S(=O)(=O)c2ccc(Cl)cc2)c1	.	.	/
O=C1[C@H](Cc2ccccc2)NC/C=C\C[C@H](c2ccco2)N1Cc1ccccc1	.	/	.
CCn1c(/C=C/Nc2ccccc2)[n+](CC)c2ccc(Cl)cc21	.	.	.
COc1cc(-c2nnc(NC(=O)CS(=O)(=O)c3ccc(C)cc3)o2)cc(OC)c1OC	.	.	.
O=C(NCc1ccco1)c1ccccc1NS(=O)(=O)c1ccc(Cl)s1	.	.	.
SMILES	VACV Venus inh	HCV inh	VACV mCherry inh
CNS(=O)(=O)c1ccc2nc(NC(=O)/C=C/c3ccco3)sc2c1	?	?	6.3µM
CCOc1ccccc1/C=N/Nc1ccnc(=O)[nH]1	.	11µM	.
O=[N+]([O-])c1ccc2nc(-c3ccncc3)[nH]c2c1	/	.	/
COC(=O)c1ccc2c(CCO)c[nH]c2c1	.	.	.
C[C@]12CCC3C(C=CC4=CC(=O)CC[C@]43C)C1CC[C@]2(O)CCC(=O)O (stereo not given in full)	.	/	.
Cc1ccc(/C=C/c2ccc(N(C)C)cc2)[n+](C)c1	.	3.16µM	.
CCCCNC(=O)Cn1nc(N2CCN(c3ccccc3OC)CC2)ccc1=O	.	/	.
Cc1cccc(NC(=O)CSc2cn(CC(=O)N3CCC(C)CC3)c3ccccc23)c1C	.	/	.
COc1cccc(-c2nnc(NC(=O)CCS(=O)(=O)c3ccc(C)cc3)o2)c1	?	.	10µM
CCCCCC(=O)NN1C(=S)N(c2ccc(OC)cc2)C(=O)C1CC(=O)Nc1ccccc1 (stereo not given)	.	?	.
Cc1ccc(Oc2ccc(C(=O)NCc3ccncc3)cc2)cc1	.	3.16µM	.
CC(C)C(=O)NCC1CCC2(CCN(Cc3ccc(-c4cccc(Cl)c4)o3)CC2)O1 (stereo not given)	.	/	.
COc1ccccc1CCc1nnc(CCC(=O)NC(C)Cc2ccsc2)o1 (stereo not given)	1.78µM	.	1.12µM
Cc1cc(C)nc(SCc2ccc(C(=O)N/N=C/c3cccc(O)c3O)cc2)n1	?	13µM	8.9µM
COC(=O)c1c(NC(=S)NN2CCN(C)CC2)sc2c1CCC(C)C2 (stereo not given)	.	2.8µM	.
O=C(Cc1coc2cc(O)ccc12)N1CCN(S(=O)(=O)c2ccc(Br)cc2)CC1	/	11.2µM	/
Cc1cnc2ccccc2c1/C=C/c1ccc(N)cc1	.	/	.
CN(Cc1ccc(Cl)cc1)C(=O)c1ccc(S(=O)(=O)NCc2ccco2)cc1	/	.	/
Cc1ncc2c(c1CNC(=O)c1cncs1)CCN(C(=O)c1cccc(-c3cccc(F)c3)c1)C2	.	/	.
COc1ccc(/C=N/NC(=O)c2ccc(CSc3nc(C)cc(C)n3)cc2)cc1O	.	?	.
